An excerpt weighted towards active compounds, which were near 1.7% of everything screened.
KCNH2 3.1 inh = blocks the human KCNH2 3.1 channel isoform; U2OS KCNH2 3.1, thallium flux FluxOr; active compounds read low; actives 0.95% (n = 340,000); AID 720553; activity change, % (tested at about 1.8 µM);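 active = maximum activity change below -70%; inconclusive = maximum activity change from -70% to -50%; inactive = maximum activity change above -50%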;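 also: thallium influx rate constant from kinetic fluorescence after stimulation buffer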
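Thallium flux via FluxOr fluorescence (Red40 quencher, 45 min loading) in U2OS cells virally expressing the KCNH2 3.1 isoform (1.77 x 10^8 /mL virus, overnight at 37 C). Rate constants from 2-min kinetic reads post-stimulation, normalised to positive and negative controls.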
KCNH2 WT inh = blocks the wildtype human KCNH2 potassium channel. activity change, % at 1.84 µM. actives 0.37% (n = 340,000). Q12809. AID 720551. U2OS, BacMam KCNH2, thallium flux FluxOr; active compounds read low;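 active = maximum activity change below -70%; inconclusive = maximum activity change between -70% and -50%; inactive = maximum activity change above -50%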
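U2OS cells were transduced with wild-type KCNH2 virus (2.03 x 10^8 / mL) for 4 h at room temperature, then cultured overnight at 37 C. Thallium flux was read with FluxOr dye. Rate constants were normalized to DMSO controls.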
RXFP1 agonist = activates the human relaxin receptor RXFP1; Q9HBX9; HEK293T-RXFP1 cAMP TR-FRET, 30 min; response scale: percent of porcine relaxin response, buffer zero; Potency, µM (titrated, usually from 57.5 µM), for inactives: top-dose activation, usual class: activators; actives 0.3% (n = 370,000); AID 2676; active = well fitted activation curve with a large enough effect; inconclusive = small, poorly fitted or top-dose-only effect; also: potency is read from the fitted curve at half-maximal effect; nearly all actives have a fitted effect of over 60% in size
Target sequence (Q9HBX9 whole entry, looked up): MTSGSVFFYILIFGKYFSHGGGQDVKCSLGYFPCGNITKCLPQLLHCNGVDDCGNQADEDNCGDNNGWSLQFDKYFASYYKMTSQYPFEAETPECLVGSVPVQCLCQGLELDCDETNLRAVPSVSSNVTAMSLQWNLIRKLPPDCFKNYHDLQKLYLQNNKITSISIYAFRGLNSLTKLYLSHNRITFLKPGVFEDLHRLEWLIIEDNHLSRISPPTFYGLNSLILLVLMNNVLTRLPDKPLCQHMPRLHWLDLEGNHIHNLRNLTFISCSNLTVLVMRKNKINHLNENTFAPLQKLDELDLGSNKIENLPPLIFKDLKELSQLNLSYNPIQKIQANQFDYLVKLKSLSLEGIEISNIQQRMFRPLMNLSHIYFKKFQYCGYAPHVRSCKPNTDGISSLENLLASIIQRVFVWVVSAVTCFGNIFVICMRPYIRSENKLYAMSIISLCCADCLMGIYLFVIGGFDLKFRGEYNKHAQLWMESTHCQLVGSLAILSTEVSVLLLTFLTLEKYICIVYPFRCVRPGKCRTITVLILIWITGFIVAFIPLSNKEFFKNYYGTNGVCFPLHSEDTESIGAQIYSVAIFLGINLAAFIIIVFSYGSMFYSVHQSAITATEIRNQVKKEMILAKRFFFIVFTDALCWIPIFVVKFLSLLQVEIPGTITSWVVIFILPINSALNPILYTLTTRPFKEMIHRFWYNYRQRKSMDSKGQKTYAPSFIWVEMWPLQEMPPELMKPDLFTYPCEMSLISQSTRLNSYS
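cAMP rise read by TR-FRET after 30 min, 37C compound exposure (up to 58 uM) in RXFP1-transfected HEK293 cells with Ro 20174 present. EC50 from Hill-equation fits, with 29 nM porcine relaxin as 100% and buffer as basal.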
Akt phos inh = inhibitors of Akt phosphorylation; Neuro2A IGF-stimulated pAkt S473 HTRF, 20 min; active compounds read low; activity change, % for hits at 50 µM; actives 0.32% (n = 360,000); AID 651550; in the data active = activity change below about -80%; inconclusive = mostly about -51% to -80%
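Neuro2A cells (4,500/well, DMEM with 0.5% FBS) were treated with compound at a single 50 µM final concentration, stimulated with 6 nM IGF for 20 min at 37 °C, and lysed. Phospho-Akt Ser473 was read by HTRF as 665/615 ratio ×10^4.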
RXFP1 antagonist = antagonists of human relaxin receptor RXFP1 | AID 1259400 | actives 0.59% (n = 350,000) | HEK293-RXFP1, relaxin-stimulated cAMP HTRF, 30 min; active compounds read low | activity change, negative = inhibition, % at 57.5 µM | Q9HBX9;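 active = activity change of -60% or lower, but not beyond a set lower limit; inconclusive = change between -60% and -40%, or beyond the set limit; inactive = change above -40%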
An asterisk follows results filed as active; i = inactive; ? = inconclusive; . = not tested or not shown. % is scaled to controls: 0 for no effect and ±100 for the full control effect.

SMILES | KCNH2 3.1 inh | KCNH2 WT inh | RXFP1 agonist | Akt phos inh | RXFP1 antagonist
COc1cc(OC)c(OC)cc1CN1CCN(c2ccccc2OC)CC1 | -26.0 | -3.4 | 0.0% | i | 10.1
Nc1ccccc1-c1nnc2n1CCCCC2 | 12.9 | -85.7* | 2.4% | i | -11.5
COc1ccc(C2C(C(=O)N3CCC(C)CC3)c3ccccc3C(=O)N2C)cc1 (stereo not drawn) | -20.4 | -4.9 | 0.8% | i | 1.6
COc1cc(/C=N/NC(=O)CN2CCCCC2)ccc1OCc1ccc(Br)cc1 | -90.5* | 26.8 | -1.2% | i | -5.1
Cc1cccc(N(Cc2ccccc2)C(=O)c2ccc(F)c(S(=O)(=O)N3CCOCC3)c2)c1 | -11.7 | 20.6 | 0.2% | i | -13.9
COc1ccc(C(=S)NCS(=O)(=O)c2ccc(C)cc2)cc1 | 5.3 | -148.2* | -1.7% | i | 1.6
O=C(c1ccc2nccnc2c1)N1CCN(Cc2ccc3c(c2)OCO3)CC1 | -87.3* | -3.2 | 2.7% | i | 1.7
Cc1ccc(N(Cc2cccs2)C(=O)c2ccc(Br)o2)cc1 | . | . | -0.4% | . | -85.4*
Cc1ccccc1SCC(=O)OCC(=O)Nc1sccc1C(N)=O | -74.2* | 12.6 | 0.0% | i | -8.2
CC(C)CCC(CCN1CCOCC1)c1ccc2c(c1)OCO2 (stereo not drawn) | -111.1* | -115.5* | 1.5% | i | ?
Cc1ccc(C(=O)O/N=C/c2c(Cl)n(C)c3ccccc23)cc1 | -0.6 | -3.9 | -3.8% | -104.8%* | -8.2
CS(=O)(=O)c1ccc(Cl)c(NC(=O)COC(=O)c2ccc(S(=O)(=O)N3CCCC3)cc2)c1 | 4.2 | -16.0 | . | i | -16.8
COc1ccc(C2CC(c3ccccc3)=NN2c2ccc(Cl)c(C(=O)O)c2)cc1 (stereo not drawn) | 21.2 | 7.6 | 24.2% | i | 0.8
S=c1[nH]nc(-c2ccncc2)n1/N=C/c1cn(-c2ccccc2)nc1-c1ccccc1 | -0.9 | -1.6 | 2.8% | i | -35.9
Nc1nc(CN2CCN(Cc3ccc4c(c3)OCO4)CC2)nc(Nc2ccccc2)n1 | -76.4* | -24.0 | 0.4% | i | 4.7
CCOc1ccc(-n2c(CCc3ccccc3)n[nH]c2=S)cc1 | -1.4 | 6.0 | -0.9% | i | -12.7
COC(=O)c1c(NC(=O)c2c(OC)cccc2OC)sc2c1CCCC2 | . | . | 0.7% | . | -8.6
CCN1C[C@@H]2[C@@H]3C(=O)N(Cc4ccccc4)C(=O)[C@@H]3[C@](CC)(C1=O)N2C(=O)c1ccc(Cl)c(Cl)c1 | -32.0 | 1.0 | . | i | .
Cc1cccc(-c2nc(CSCC(=O)N3CCN(Cc4ccc5c(c4)OCO5)CC3)c(C)o2)c1 | 0.6 | 0.7 | 2.7% | i | -10.5
CCCCCCOC(=O)C(C#N)c1nc2ccccc2nc1N1CCN(C)CC1 (stereo not drawn) | -70.8* | 9.4 | -0.7% | i | -27.7
CCC(C)Oc1cccc(OCCCCN2C(=O)NC(C)(C)C2=O)c1 (stereo not drawn) | -10.7 | -5.8 | 1.6% | i | 12.3
COC(=O)C1C(=O)CC(C)(O)C(C(=O)OC)C1/C=C/c1ccccc1 (stereo not drawn) | -12.6 | 3.7 | 2.7% | i | -12.5
COc1ccc(C(=O)Nc2ccc(-c3ccc(C)o3)cc2)cc1S(=O)(=O)N1CCOCC1 | -70.9* | 15.6 | -0.3% | i | -9.2
Cc1c(C#N)c(N=CN(C)C)c(C(=O)c2ccccc2)n1-c1ccc(Br)cc1 | 0.8 | 16.7 | 0.3% | i | -3.7
Cc1cc(OCC(=O)N(Cc2ccc(N(C)C)cc2)Cc2ccco2)cc(C)c1Cl | . | . | -0.5% | . | -6.7
SMILES | KCNH2 3.1 inh | KCNH2 WT inh | RXFP1 agonist | Akt phos inh | RXFP1 antagonist
CSc1ccc(S(=O)(=O)NCc2ccc(C)cc2)cc1 | -78.2* | 41.3 | -0.2% | i | 7.2
Cc1cc(N)ccc1NC(=O)c1ccccc1 | 0.4 | 4.8 | 0.5% | i | -3.8
N#Cc1c(N2CCN(c3ccc([N+](=O)[O-])cc3)CC2)[n+](=O)c2ccc(Cl)cc2n1[O-] | -96.5* | ? | . | i | -15.9
COc1ccc(N(CC(=O)N2CCN(c3ccccc3)CC2)S(=O)(=O)c2c(C)noc2C)cc1 | 25.9 | 0.4 | 1.9% | i | 2.5
Cc1ccc(C(=O)Oc2ccc(C(=O)COC(=O)C3CC(=O)N(Cc4ccco4)C3)cc2)cc1 (stereo not drawn) | -87.3* | -0.8 | 0.3% | i | -4.5
OCC1(CCOc2ccccc2)CCN(Cc2ccc(OC(F)F)cc2)CC1 | -110.8* | -131.0* | 0.8% | i | 9.3
O=C(CN1CCN(c2ccc(Cl)cc2)CC1)Nc1cccc(F)c1 | -0.7 | 4.6 | 0.8% | i | -6.5
CC1=C(C(N)=O)C(c2ccccn2)n2nc(-c3ccccc3Cl)nc2N1 (stereo not drawn) | -170.2* | -145.6* | 1.0% | i | 1.1
COc1ccc(N2CCN(CCCn3c(=S)[nH]c4ccccc4c3=O)CC2)cc1 | -79.6* | -118.0* | -0.1% | i | -25.4
NC(=O)Cn1nnc(-c2ccc(CN3CCCCC3)cc2)n1 | -82.2* | -5.6 | -1.5% | i | 6.0
CCOC(=O)c1nc2sc3c(c2c(=O)n1C(C)C(=O)OCC)CCCC3 (stereo not drawn) | -22.0 | -5.8 | 4.7% | i | -60.9*
CCN1CCN(Cc2c(O)ccc3c(=O)c(Oc4ccccc4Cl)c(C(F)(F)F)oc23)CC1 | . | . | 31.6µM* | . | .
CCOC(=O)c1c(NC(=O)CN2C(=O)NC3(CCCCC3)C2=O)sc(C)c1-c1ccc(C)cc1 | -16.3 | 0.1 | 0.5% | i | 14.8
CCOc1ccccc1NC(=S)NC(=O)c1ccco1 | 3.6 | -3.8 | 2.7% | i | 6.3
Cc1ccc(NC(=O)c2cccc(S(=O)(=O)N3CCCC3)c2)nc1 | 0.7 | 22.5 | 1.8% | i | -3.7
O=C(Cn1cc(/C=C\[N+](=O)[O-])c2ccccc21)Nc1ccccc1 | 33.4 | 2.3 | -0.3% | i | -105.2*
Cc1ccccc1NC(=O)CN1CCC(n2nnc3ccccc32)CC1 | -16.1 | -7.4 | 6.2% | i | -2.9
C=CCOc1c(Cl)cc(CNc2ccc(N(C)C)cc2)cc1OC | 15.0 | 19.4 | -14.5% | i | -102.9*
CCOC(=O)c1cc(CC)sc1/N=C/C1C(=O)CC(C)(C)CC1=O | -74.9* | -24.5 | 5.3% | i | 2.9
N/C(CN1CCCC1=O)=N\O | 9.8 | 2.3 | 0.9% | i | 15.9
Cc1nc(NC(=O)CSc2nnc(C3CC3)n2C)sc1C | 7.4 | -253.6* | 3.1% | i | -0.2
COc1ccc(CNC(=O)C(C#N)c2nc3ccccc3nc2N2CCCC2)cc1 (stereo not drawn) | -3.7 | 9.6 | 8.6% | -83.6%* | -3.8
OCC1CCN(Cc2nc(Cc3ccccc3Cl)no2)CC1 | -21.0 | i | -0.2% | i | 12.8
Cc1cc(C)cc(C(=O)NCC(=O)N2CCC3(CC2)NCCc2[nH]cnc23)c1 | 9.4 | 1.8 | 1.0% | i | 11.5
Cc1cc(C)cc(NC(=O)COC(=O)CCCC2=NS(=O)(=O)c3ccccc3N2)c1 | 1.1 | -110.3* | -2.9% | i | 0.6
Cc1ccc(CN(Cc2ccco2)C(=O)COc2ccc(C)c(C)c2)cc1 | . | . | 0.2% | . | .
